According to the supplement of paper PMC13380429:

System: Vero E6 infected with SARS-CoV-2
Experiment: inhibition of SARS-CoV-2 cytopathic effect; higher = more antiviral protection, active = above 15
Conditions: 48 h

Measured: inhibition of SARS-CoV-2 cytopathic effect

CCCCCNC(=N)N/N=C/c1c[nH]c2ccc(OC)cc12 [tegaserod]
inactive: 1 nM -2.52% | 8.33 nM -0.54% | 100 nM -3.2% | 833.33 nM -3.82% | 10000 nM -1.44%

CN(C(=O)CCCOc1ccc2[nH]c(=O)ccc2c1)C1CCCCC1 [cilostamide]
inactive: 1 nM 0.62% | 8.33 nM 1.01% | 100 nM -0.1% | 833.33 nM 0.52% | 10000 nM -0.25%

CC(=O)OCC(=O)[C@@]1(OC(C)=O)[C@@H](C)C[C@H]2[C@@H]3C[C@H](F)C4=CC(=O)C=C[C@]4(C)[C@@]3(F)[C@@H](O)C[C@@]21C [diflorasone-diacetate]
inactive: 1 nM 3.78% | 8.33 nM 2.43% | 100 nM 1.22% | 833.33 nM 0.13% | 10000 nM 1.53%

CCCC[C@H]1C(=O)N(c2ccccc2)N(c2ccc(O)cc2)C1=O [oxyphenbutazone]
inactive: 1 nM 0.53% | 8.33 nM 1.14% | 100 nM 1.48% | 833.33 nM 3.6% | 10000 nM 10.9%

O=C1N(c2ccccc2)c2ccccc2C1(Cc1ccncc1)Cc1ccncc1 [linopirdine]
inactive: 1 nM 2.06% | 8.33 nM 0.32% | 100 nM 1.23% | 833.33 nM -0.29% | 10000 nM 1.14%

O=P(O)(O)C(O)(Cc1cnc2ccccn12)P(=O)(O)O [minodronic-acid]
inactive: 1 nM -2.81% | 8.33 nM -1.07% | 100 nM -0.4% | 833.33 nM 2.46% | 10000 nM -1.52%

CC(C)(C)c1cc(C=C(C#N)C#N)cc(C(C)(C)C)c1O [tyrphostin-A9]
inactive: 1 nM 1.9% | 8.33 nM 1.44% | 100 nM 4.1% | 833.33 nM 8.55% | 10000 nM 6.42%

CC(C)(c1ccc(O)cc1)c1ccc(O)cc1 [bisphenol-A]
inactive: 1 nM 3.73% | 8.33 nM 8.2% | 100 nM 2.75% | 833.33 nM 1.31% | 10000 nM 4%

O=C(O)c1nc(=O)[nH]c(=O)[nH]1 [oxonic-acid]
inactive: 1 nM -6.02% | 8.33 nM -2.79% | 100 nM 1.25% | 833.33 nM 0.64% | 10000 nM -0.52%

Cc1c(C(=O)NN2CCCCC2)nn(-c2ccc(Cl)cc2Cl)c1-c1ccc(Cl)cc1 [rimonabant]
inactive: 1 nM -1.86% | 8.33 nM 1.55% | 100 nM -0.12% | 833.33 nM 0.01% | 10000 nM -3.44%

OC[C@H]1O[C@@H](c2ccc(Cl)c(Cc3ccc(O[C@H]4CCOC4)cc3)c2)[C@H](O)[C@@H](O)[C@@H]1O [empagliflozin]
inactive: 1 nM 1.11% | 8.33 nM -0.27% | 100 nM 0.91% | 833.33 nM 1.13% | 10000 nM -2.24%

COc1ccc(Cl)c(Nc2ncnc3cc(OCC4CCN(C)CC4)c(OC)cc23)c1
inactive: 1 nM -1.15% | 8.33 nM -0.25% | 100 nM -0.48% | 833.33 nM -6.41% | 10000 nM -13.8%

COc1cccc(-c2cc(NCc3ccc4c(c3)OCO4)nc(N)n2)c1
inactive: 1 nM 0.39% | 8.33 nM -1.05% | 100 nM 0.16% | 833.33 nM -2.75% | 10000 nM -1.99%

COC1(C2=NCCN2)COc2ccccc2O1 (stereo not given)
inactive: 1 nM 0.37% | 8.33 nM 1.98% | 100 nM -0.68% | 833.33 nM 1.5% | 10000 nM 1.58%

COc1ccc(/C=C/C(=O)O)cc1 [trans-4-methoxycinnamic-acid]
inactive: 1 nM 1.02% | 8.33 nM -0.31% | 100 nM -1.64% | 833.33 nM -0.87% | 10000 nM -1.56%

C[n+]1c2cc(N)ccc2cc2ccc(N)cc21 [acriflavinium]
inactive: 1 nM -3.77% | 8.33 nM -2.4% | 100 nM -2.84% | 833.33 nM -0.42% | 10000 nM -5.69%

COc1ccc2cccc(N3CCN(CCNC(=O)c4ccc(F)cc4)CC3)c2c1
inactive: 1 nM -1.86% | 8.33 nM -0.57% | 100 nM 0.77% | 833.33 nM 0.7% | 10000 nM -3.37%

Cc1ccc(NC(=O)c2ccc(CN3CC[C@H](N(C)C)C3)c(C(F)(F)F)c2)cc1Nc1nccc(-c2cncnc2)n1 [bafetinib]
inactive: 1 nM 3.35% | 8.33 nM -0.19% | 100 nM 0.01% | 833.33 nM -3.15% | 10000 nM -4.8%
